From PubChem BioAssay (NCATS)
“And” between values parts separate entries of the source, which are not always exact repeats. Equal values may be shown once. Records with an inconclusive call do not appear. The source made the active and inactive calls. Unless noted, calls follow the shape of the dose curve; as a rule, active = well fitted curve in the direction sought with a large enough effect; inconclusive = small, poorly fitted or top-dose-only effect, or another doubt; inactive = no such curve, though single readings can be large; an effect the other way counts as inactive or inconclusive.

Columns and labels:
[1] = Cell Viability - Hek293 (AID 427;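 active = compounds whose dose-response curve shows a full or clear partial loss of cell viability, called from curve shape rather than a numeric limit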;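 also: potency is read from the fitted curve at half-maximal effect; cells exposed to compound for 40 hours at 37 °C before reading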); conditions: qHTS
Procedure, shortened: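 HEK293 cells in complete medium were exposed to compound for 40 hr at 37 °C, then cellular ATP was read by CellTiter-Glo luminescence. Data were normalized to DMSO (basal) and 100 uM tamoxifen (100% inhibition), and AC50 came from Hill fits.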

[2] = Cell Viability - SK-N-SH (AID 435; calls by dose curve;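 also: potency is read from the fitted curve at half-maximal effect; compound exposure lasted 40 h at 37 °C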); conditions: SK-N-SH neuroblastoma cell viability qHTS
Procedure, shortened: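 CellTiter-Glo ATP luminescence, 20 min RT read; cells pre-plated 5 hr, compound 40 hr at 37 °C, 1500 cells/well, complete medium. Normalized DMSO = 0, 100 uM tamoxifen = 100% inhibition; Hill-fit AC50.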

[3] = Cell Viability - HUV-EC-C (AID 542); conditions: HUV-EC-C endothelial cell viability, qHTS; series mostly up to 92.2 µM; also: % is scaled to controls: 0 for no effect and ±100 for the full control effect; nearly all actives have a fitted effect of over 35% in size
Procedure, shortened: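 Cells were seeded at 1000 per well and incubated 5 hr at 37 °C before compound addition. After 40 hr at 37 °C, CellTiter-Glo reagent was added for 20 min and luminescence read. AC50 values came from Hill-equation modelling.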

[4] = Cellular Toxicity (caspase-3) Renal Proximal Tubule (AID 667); conditions: renal proximal tubule cells; series mostly up to 91.7 µM;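 also: cells exposed to compound for 16 hours at 37 °C before detection; 0% = DMSO basal and 100% = 10 µM staurosporine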
Procedure, shortened: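 Luminescent caspase 3/7 signal from peptide-aminoluciferin cleavage measures apoptosis in freshly isolated rat kidney proximal tubule cells after 16 h compound exposure. Concentration-response data are normalized to DMSO and 10 uM staurosporine, and AC50 values come from Hill equation fits.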

[5] = molecular target: Cytochrome P450 3A4 (Homo sapiens) (UniProt P08684); experiment: qHTS Assay for Inhibitors and Substrates of Cytochrome P450 3A4 (AID 884); conditions: recombinant CYP3A4, Luciferin-PPXE luminescence; series mostly up to 57.1 µM; also: nearly all actives have a fitted effect of over 50% in size; also: potency is read from the fitted curve at half-maximal effect
Cytochrome P450 3A4 (Homo sapiens), sequence (P08684 whole entry, looked up): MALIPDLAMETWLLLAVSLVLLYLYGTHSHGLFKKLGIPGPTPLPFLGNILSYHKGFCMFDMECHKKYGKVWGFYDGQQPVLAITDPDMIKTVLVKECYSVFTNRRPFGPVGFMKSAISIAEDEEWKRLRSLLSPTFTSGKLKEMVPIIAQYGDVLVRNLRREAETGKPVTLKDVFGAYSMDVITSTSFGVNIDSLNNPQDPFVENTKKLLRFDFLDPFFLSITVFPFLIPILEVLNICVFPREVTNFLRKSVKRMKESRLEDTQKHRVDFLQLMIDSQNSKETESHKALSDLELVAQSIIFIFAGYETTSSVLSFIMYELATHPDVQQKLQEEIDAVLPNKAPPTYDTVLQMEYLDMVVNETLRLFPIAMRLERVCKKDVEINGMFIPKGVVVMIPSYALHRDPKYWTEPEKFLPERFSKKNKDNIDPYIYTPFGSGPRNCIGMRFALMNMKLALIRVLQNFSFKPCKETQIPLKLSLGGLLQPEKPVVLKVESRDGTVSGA
Procedure, shortened: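 Luminescent readout of luciferin produced by CYP3A4 (20 nM) dealkylation of Luciferin-PPXE, 25 uM (its KM). NADPH-driven reaction ran 60 min at RT after 10 min compound preincubation; data scaled to 57 uM ketoconazole as 100% inhibition.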

[6] = Cell Viability - LYMP2-004 (AID 966); conditions: LYMP2-004 lymphoblastoid cell viability, qHTS; series mostly up to 92.2 µM; also: nearly all actives have a fitted effect of over 65% in size; also: potency is read from the fitted curve at half-maximal effect
Procedure, shortened: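 qHTS cytotoxicity: human lymphoblastoid line, 24 hr compound treatment, 37 C, complete medium. Viability read as cellular ATP via luciferase luminescence; tetraoctylammonium bromide served as positive control.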

[7] = Cell Viability - LYMP2-005 (AID 967); conditions: LYMP2-005 lymphoblastoid cell viability; series mostly up to 92.2 µM; also: potency is read from the fitted curve at half-maximal effect
Procedure, shortened: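 Steps: seed 2500 LYMP2-005 cells/well, incubate 5 h at 37 C, add compound, incubate 24 h at 37 C, add CellTiter-Glo, wait 30 min at RT, read luminescence. Concentration-response data fitted to Hill equation for AC50.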

[8] = Cell Viability - LYMP2-012 (AID 982); conditions: LYMP2-012 lymphoblastoid cell viability qHTS; series mostly up to 92.2 µM;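 also: cellular ATP by luciferase luminescence where a drop means cytotoxicity; cells exposed to compound for one day before reading; nearly all actives have a fitted effect of over 55% in size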; also: potency is read from the fitted curve at half-maximal effect
[9] = Cell Viability - LYMP2-018 (AID 985); conditions: LYMP2-018 lymphoblastoid cells, viability (qHTS); series mostly up to 92.2 µM;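 also: compound exposure lasted 24 hr at 37 °C; nearly all actives have a fitted effect of over 50% in size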; also: potency is read from the fitted curve at half-maximal effect
Procedure, shortened: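 Seed 2500 lymphoblastoid cells per well, incubate 5 hr at 37 C, add compound and incubate 24 hr at 37 C, add CellTiter-Glo, wait 30 min at room temperature, then read luminescence.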

[10] = Cell Viability - LYMP1-002 - Assay at 40 hr (AID 994); conditions: LYMP1-002 lymphoblastoid cell viability; series mostly up to 92.2 µM;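 also: 0% = DMSO only and full inhibition = 92 µM tetraoctylammonium bromide; nearly all actives have a fitted effect of over 60% in size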
Procedure, shortened: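 Cells are plated at 2500 per well and rested 5 hr at 37 C. Compounds are added and incubated 40 hr at 37 C. CellTiter-Glo reagent is added for 30 min at room temperature before luminescence is read.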

[11] = qHTS assay for small molecule antagonists of retinoid X receptor alpha signaling (AID 588546; active = well fitted inhibition curve with a large enough effect in the signal ratio, with a control signal flat, not every such curve was filed as active; the % refers to the signal ratio;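 also: cells stimulated with 9-cis-retinoic acid as agonist; % is scaled to controls: 0 for no effect and ±100 for the full control effect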); conditions: HEK293T RXRa-UAS-bla, beta-lactamase ratio, antagonist mode; measured here: W530 green channel, cytotoxicity proxy
Procedure, shortened: (§1)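 Beta-lactamase reporter inhibition, read as CCF4 fluorescence ratio (ex 405, em 460/530 nm) after 2 h at RT. HEK293T UAS-bla cells, 2500/well, were stimulated with 9-cis-RA at 500 or 100 nM final alongside test compound for 18 h at 37 C.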

[12] = molecular target: Retinoic acid receptor RXR-alpha (Homo sapiens) (UniProt P19793); experiment: as above; conditions: HEK293T RXRa-UAS-bla, beta-lactamase ratio, antagonist mode
Retinoic acid receptor RXR-alpha (Homo sapiens), sequence (P19793 whole entry, looked up): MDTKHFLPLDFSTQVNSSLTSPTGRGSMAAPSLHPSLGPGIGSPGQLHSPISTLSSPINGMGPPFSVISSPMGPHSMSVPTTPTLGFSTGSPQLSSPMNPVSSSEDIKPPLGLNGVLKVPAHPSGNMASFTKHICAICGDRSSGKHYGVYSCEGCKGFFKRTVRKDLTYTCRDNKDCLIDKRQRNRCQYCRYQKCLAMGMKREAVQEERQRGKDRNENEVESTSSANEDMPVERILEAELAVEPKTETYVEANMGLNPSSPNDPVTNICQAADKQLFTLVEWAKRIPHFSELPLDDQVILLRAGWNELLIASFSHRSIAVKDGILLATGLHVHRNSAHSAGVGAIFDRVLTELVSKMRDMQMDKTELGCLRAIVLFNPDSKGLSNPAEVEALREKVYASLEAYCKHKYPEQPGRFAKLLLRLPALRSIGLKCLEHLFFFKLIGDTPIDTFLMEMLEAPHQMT
Procedure, shortened: as §1

[13] = qHTS assay for environmental chemicals that activate the Aryl hydrocarbon Receptor (AhR) signaling pathway (AID 651777); conditions: 1A2-DRE human hepatoma cells, luciferase, 24 h; activation: stronger effect = higher value; also: nearly all actives have a fitted effect of over 15% in size; also: potency is read from the fitted curve at half-maximal effect; as to activation: % of control where 0% means no effect
Procedure, shortened: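 Stable CYP1A2 promoter/DRE-luciferase human hepatoma line treated 24 hr; One-Glo luminescence, 30 min RT.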

[14] = Cell Viability - H-4-II-E (AID 543); conditions: H-4-II-E rat hepatoma viability; series mostly up to 92.2 µM; also: % is scaled to controls: 0 for no effect and ±100 for the full control effect; nearly all actives have a fitted effect of over 35% in size
Procedure, shortened: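 Cells seeded at 1500 per well and rested 5 hr; compounds added; 40 hr incubation at 37 °C; CellTiter-Glo added, 20 min at room temperature; luminescence read. Hill-equation fits gave AC50.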

[15] = Cell Viability - SH-SY5Y (AID 544); conditions: SH-SY5Y neuroblastoma cell viability; viability change, negative = cytotoxic: at 92.2 µM (top of the series); also: nearly all actives have a fitted effect of over 55% in size; also: potency is read from the fitted curve at half-maximal effect;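 as to viability change, negative = cytotoxic: 0% = DMSO alone and -100% = 100 µM tamoxifen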
Procedure, shortened: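 Cells were plated at 1500 per well and allowed 5 hr at 37 °C. Compounds were added across a concentration range and incubated 40 hr at 37 °C. CellTiter-Glo was added for 20 min at room temperature before luminescence reading.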

[16] = MultiTox-Fluor Cytotoxicity Assay - LYMP1-002 - Dead Cells (AID 960); conditions: LYMP1-002 lymphoblastoid cells, dead-cell protease fluorescence; series mostly up to 46.1 µM;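 also: cells exposed to compound for 16 h at 37 °C; 0% = DMSO and 100% = tetraoctylammonium bromide; nearly all actives have a fitted effect of over 60% in size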
Procedure, shortened: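 Cells were plated, rested 5 hr, then treated with compound dilution series for 16 hr at 37 C. After adding substrate reagent and 60 min at room temperature, dead-cell protease fluorescence gave concentration-response curves fitted by the Hill equation.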

[17] = qHTS assay for small molecule agonists of retinoid X receptor alpha signaling (AID 588544; calls by dose curve;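 as to activation: 0% = DMSO basal wells and 100% = reference agonist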); conditions: HEK293T RXRa-UAS-bla, beta-lactamase reporter, 18 h; 530 nm emission
[18] = molecular target: Retinoic acid receptor RXR-alpha (Homo sapiens) (UniProt P19793); experiment: as above; conditions: HEK293T RXRa-UAS-bla, beta-lactamase reporter, 18 h; series mostly up to 76.7 µM
[19] = molecular target: Tumor necrosis factor (Homo sapiens) (UniProt P01375); experiment: qHTS assay to identify small molecules that stimulate Tumor Necrosis Factor-alpha (TNF-alpha) secretion (AID 651757; active = well fitted curve in the direction sought with a large enough effect in the signal ratio; the % refers to the signal ratio; also: 0% is about no effect); conditions: Human cells, HTRF 665/615 ratio; series mostly up to 92.2 µM
Tumor necrosis factor (Homo sapiens), sequence (P01375 whole entry, looked up): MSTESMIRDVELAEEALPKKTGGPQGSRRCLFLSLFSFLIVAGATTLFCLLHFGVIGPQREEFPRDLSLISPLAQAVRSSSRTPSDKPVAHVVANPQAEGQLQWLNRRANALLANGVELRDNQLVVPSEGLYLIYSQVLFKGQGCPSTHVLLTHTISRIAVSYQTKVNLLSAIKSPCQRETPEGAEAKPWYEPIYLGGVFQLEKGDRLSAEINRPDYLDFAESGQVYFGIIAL
Procedure, shortened: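 Human monocytic THP-1 cells are plated, treated with compound and held at 37 C for 17 hrs. Labeled anti-TNF-alpha antibody mixture is then added; after 3 hr at room temperature, TR-FRET signal reports secreted TNF-alpha.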

[20] = qHTS assay for small molecule agonists of the antioxidant response element (ARE) signaling pathway measured by Nrf2-dependant transcriptional activity (AID 720636; active = well fitted curve in the direction sought with a large enough effect in the repeat runs; an effect the other way counts as inactive or inconclusive;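 also: HepG2 cells with an ARE-driven luciferase reporter; % of control where 0% means no effect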); conditions: ARE-luc HepG2, Nrf2 luciferase reporter, 16 h; series mostly up to 92.4 µM
Procedure, shortened: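 Reporter gene assay, HepG2 ARE-luc: 16 hr compound, 37 C, 5% CO2; read-out luciferase luminescence.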

Cc1cc(N=Nc2ccccc2C)ccc1N
-7.48%: max response [11]
inactive: Potency [1] > 92 µM | Potency [2] > 92 µM | Potency [3] | outcome [4] | Potency [6] | Potency [7] | Potency [8] | Potency [9] | Potency [10] | max response [12] -17.1%
active: Potency [5] 5.01 µM | Potency [13] 44.7 µM

C=CC(=O)OCCN(C)C
-14.1%: max response [17]
inactive: Potency [1] > 92 µM | Potency [2] > 92 µM | Potency [3] | Potency [14] | Potency [15] | outcome [4] | Potency [5] | Potency [16] | Potency [6] | Potency [7] | Potency [8] | Potency [9] | Potency [10] | outcome [18] | max response [12] 5.11% | outcome [19] | activation [13] 0.563% | Potency [20]
-6.38%: max response [11]

c1ccc(P(c2ccccc2)c2ccccc2)cc1
22.6%: max response [17]
inactive: Potency [1] > 92 µM | Potency [2] > 92 µM | Potency [3] | Potency [14] | Potency [15] | outcome [4] | Potency [5] | Potency [6] | Potency [8] | Potency [9] | Potency [10] | outcome [18] | max response [12] 14.4% | outcome [19] | activation [13] 0.491% | Potency [20]
-7.38%: max response [11]

BrCCc1ccccc1
2.46%: max response [11]
inactive: Potency [1] > 92 µM | Potency [2] > 92 µM | Potency [3] | Potency [14] | Potency [15] | outcome [4] | Potency [5] | Potency [16] | Potency [6] | Potency [8] | Potency [9] | Potency [10] | outcome [18] | max response [12] 9.1% | outcome [19] | activation [13] -0.177% | Potency [20]
1.56%: max response [17]

Nc1c(Cl)cc([N+](=O)[O-])cc1Cl
7.55% and -9.5%: max response [11]
-1.27% and -9.53%: max response [17]
inactive: Potency [1] > 92 µM | Potency [2] > 92 µM | Potency [3] | Potency [15] | outcome [4] | Potency [5] | Potency [16] | Potency [6] | Potency [7] | Potency [8] | Potency [9] | Potency [10] | outcome [18] | max response [12] 5.54% and -6.63% | outcome [19] | activation [13] -0.0582% and 1.9% | Potency [20]

Oc1c(Cl)c(Cl)cc(Cl)c1Cl
inactive: Potency [3] | outcome [4] | Potency [5] | Potency [16] | Potency [6] | Potency [7] | Potency [8] | Potency [9] | Potency [10] | outcome [18] | max response [12] -10.3% | outcome [19] | activation [13] 0.522% | Potency [20]
-8.85%: max response [11]
19.2%: max response [17]

Nc1ccc(Cc2ccc(N)c(Cl)c2)cc1Cl
inactive: Potency [1] > 92 µM | Potency [2] > 92 µM | Potency [15] | Potency [6] | Potency [7] | Potency [8] | Potency [9] | Potency [10] | max response [12] -29.3% | outcome [19] | activation [13] 3.75% | Potency [20]
-5.52%: max response [11]
active: Potency [5] 5.01 µM

N#CC(Br)Br
0.349%: max response [17]
-2.67%: max response [11]
inactive: Potency [1] > 92 µM | Potency [2] > 92 µM | Potency [3] | Potency [15] | Potency [5] | Potency [16] | Potency [6] | Potency [7] | Potency [10] | outcome [18] | max response [12] 18.7% | outcome [19] | activation [13] 1.38% | Potency [20]

c1ccc(N=NNc2ccccc2)cc1
active: Potency [13] 12.6 µM and 1.41 µM
inactive: Potency [1] > 92 µM | Potency [2] > 92 µM | Potency [3] | Potency [14] | outcome [4] | Potency [5] | Potency [16] | Potency [6] | Potency [7] | Potency [8] | Potency [9] | Potency [10] | outcome [18] | max response [12] -17.2% | outcome [19]
7.75%: max response [17]
-2.24%: max response [11]

COP(=S)(OC)SCn1nnc2ccccc2c1=O
active: Potency [15] 15.8 µM | Potency [5] 7.94 µM
inactive: Potency [3] | outcome [4] | Potency [16] | Potency [7] | Potency [8] | Potency [9] | Potency [10] | outcome [19] | activation [13] 2.58% and 5.04% | Potency [20]

O=C(O)c1cccc(Cl)c1
-9.83%: max response [17]
inactive: Potency [1] > 92 µM | Potency [2] > 92 µM | Potency [3] | Potency [14] | Potency [15] | Potency [5] | Potency [16] | Potency [6] | Potency [7] | Potency [8] | Potency [9] | Potency [10] | outcome [18] | outcome [19] | activation [13] 0.728% | Potency [20]

N#CC(Cl)(Cl)Cl
inactive: Potency [1] > 92 µM | Potency [2] > 92 µM | Potency [3] | Potency [14] | Potency [15] | outcome [4] | Potency [5] | Potency [6] | Potency [7] | Potency [8] | Potency [9] | Potency [10] | outcome [18] | max response [12] 11.1% | outcome [19] | activation [13] 0.19% | Potency [20]
-10.8%: max response [17]
-17.2%: max response [11]

CN1CSC(=S)N(C)C1
5.73%: max response [11]
active: viability change, negative = cytotoxic [15] -83% | Potency [6] 31.6 µM | Potency [7] 31.6 µM | Potency [8] 25.1 µM | Potency [9] 12.6 µM
inactive: Potency [3] | outcome [4] | Potency [5] | Potency [16] | max response [12] -34.7% | outcome [19] | activation [13] -0.101% and -0.0706% | Potency [20]
